From the supplement of paper PMC10849652
About 8,800 targets were measured; listed, in parts, are those with a hit and a random draw of the rest. About 0.5% of all pairs of compound and target were hits.

Compound: C#Cc1cccc(Nc2ncnc3cc(OCCOC)c(OCCOC)cc23)c1 [erlotinib]
Assay: log2 fold change, soluble protein after heating vs DMSO (PISA); higher = thermal stabilisation; K562 lysate, 10 uM; active = over 0.2 and 3.5 SD of the protein, either way, in both replicates (recomputed)
How it was run: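 Dounce homogenisation of K562 pellets in PBS pH 7.4 with 1 mM MgCl2 produced a crude extract, used at 1 mg/mL protein. Exposure to 10 μM compound lasted 30 min, and aliquots were then heated for 3 min across 48°C-58°C, pooled and brought to 0.5% NP-40 at 4°C. The supernatant after 21,000xg for 90 min was quantified by TMTpro 16plex LC-MS/MS with channel sums equalised. Duplicate values are given as log-two fold change in thermal stability relative to solvent controls.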

UniProt Q7L7V1, sequence (Q7L7V1 whole entry, looked up): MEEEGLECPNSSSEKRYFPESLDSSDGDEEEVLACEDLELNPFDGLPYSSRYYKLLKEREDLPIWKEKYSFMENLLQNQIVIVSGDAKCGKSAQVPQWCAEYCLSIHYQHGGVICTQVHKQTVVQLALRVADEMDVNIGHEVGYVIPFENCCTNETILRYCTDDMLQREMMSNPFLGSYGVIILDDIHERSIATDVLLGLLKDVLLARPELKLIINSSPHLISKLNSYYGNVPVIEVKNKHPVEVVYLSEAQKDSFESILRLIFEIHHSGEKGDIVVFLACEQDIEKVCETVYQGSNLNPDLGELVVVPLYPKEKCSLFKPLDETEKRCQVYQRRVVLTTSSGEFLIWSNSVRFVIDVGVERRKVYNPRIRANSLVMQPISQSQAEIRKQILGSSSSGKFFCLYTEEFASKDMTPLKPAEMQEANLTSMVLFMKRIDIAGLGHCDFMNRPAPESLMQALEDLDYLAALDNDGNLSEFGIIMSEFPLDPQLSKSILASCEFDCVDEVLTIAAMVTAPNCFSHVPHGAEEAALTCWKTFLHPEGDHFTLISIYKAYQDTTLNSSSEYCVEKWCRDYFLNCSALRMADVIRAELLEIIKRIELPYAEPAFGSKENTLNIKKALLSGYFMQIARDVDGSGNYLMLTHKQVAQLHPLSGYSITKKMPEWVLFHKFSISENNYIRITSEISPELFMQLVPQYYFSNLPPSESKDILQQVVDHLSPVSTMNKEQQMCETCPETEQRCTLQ
UniProt Q9Y600, sequence (Q9Y600 whole entry, looked up): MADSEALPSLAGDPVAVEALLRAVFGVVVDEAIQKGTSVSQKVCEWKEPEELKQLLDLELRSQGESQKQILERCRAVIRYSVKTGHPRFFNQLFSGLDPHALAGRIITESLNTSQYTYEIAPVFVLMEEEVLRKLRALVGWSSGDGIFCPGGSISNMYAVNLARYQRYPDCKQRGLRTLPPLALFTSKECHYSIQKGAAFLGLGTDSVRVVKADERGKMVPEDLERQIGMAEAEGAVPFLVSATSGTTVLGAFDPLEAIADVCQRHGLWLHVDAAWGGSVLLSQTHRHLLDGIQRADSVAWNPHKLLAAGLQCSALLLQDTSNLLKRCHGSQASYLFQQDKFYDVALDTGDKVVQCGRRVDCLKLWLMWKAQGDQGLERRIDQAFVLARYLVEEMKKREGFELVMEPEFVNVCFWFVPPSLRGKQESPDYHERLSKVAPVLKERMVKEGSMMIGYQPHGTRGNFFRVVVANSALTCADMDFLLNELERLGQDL
UniProt Q9UJA2, sequence (Q9UJA2 whole entry, looked up): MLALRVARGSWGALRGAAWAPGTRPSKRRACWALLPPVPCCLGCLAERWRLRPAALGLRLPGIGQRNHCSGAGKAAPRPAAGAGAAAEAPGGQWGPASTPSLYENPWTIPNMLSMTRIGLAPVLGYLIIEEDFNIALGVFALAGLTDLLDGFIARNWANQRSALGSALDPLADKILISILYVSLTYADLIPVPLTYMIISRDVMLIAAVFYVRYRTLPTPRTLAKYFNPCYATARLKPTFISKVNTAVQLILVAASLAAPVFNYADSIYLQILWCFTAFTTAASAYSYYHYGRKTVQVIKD
UniProt P12111, sequence (P12111 whole entry, looked up): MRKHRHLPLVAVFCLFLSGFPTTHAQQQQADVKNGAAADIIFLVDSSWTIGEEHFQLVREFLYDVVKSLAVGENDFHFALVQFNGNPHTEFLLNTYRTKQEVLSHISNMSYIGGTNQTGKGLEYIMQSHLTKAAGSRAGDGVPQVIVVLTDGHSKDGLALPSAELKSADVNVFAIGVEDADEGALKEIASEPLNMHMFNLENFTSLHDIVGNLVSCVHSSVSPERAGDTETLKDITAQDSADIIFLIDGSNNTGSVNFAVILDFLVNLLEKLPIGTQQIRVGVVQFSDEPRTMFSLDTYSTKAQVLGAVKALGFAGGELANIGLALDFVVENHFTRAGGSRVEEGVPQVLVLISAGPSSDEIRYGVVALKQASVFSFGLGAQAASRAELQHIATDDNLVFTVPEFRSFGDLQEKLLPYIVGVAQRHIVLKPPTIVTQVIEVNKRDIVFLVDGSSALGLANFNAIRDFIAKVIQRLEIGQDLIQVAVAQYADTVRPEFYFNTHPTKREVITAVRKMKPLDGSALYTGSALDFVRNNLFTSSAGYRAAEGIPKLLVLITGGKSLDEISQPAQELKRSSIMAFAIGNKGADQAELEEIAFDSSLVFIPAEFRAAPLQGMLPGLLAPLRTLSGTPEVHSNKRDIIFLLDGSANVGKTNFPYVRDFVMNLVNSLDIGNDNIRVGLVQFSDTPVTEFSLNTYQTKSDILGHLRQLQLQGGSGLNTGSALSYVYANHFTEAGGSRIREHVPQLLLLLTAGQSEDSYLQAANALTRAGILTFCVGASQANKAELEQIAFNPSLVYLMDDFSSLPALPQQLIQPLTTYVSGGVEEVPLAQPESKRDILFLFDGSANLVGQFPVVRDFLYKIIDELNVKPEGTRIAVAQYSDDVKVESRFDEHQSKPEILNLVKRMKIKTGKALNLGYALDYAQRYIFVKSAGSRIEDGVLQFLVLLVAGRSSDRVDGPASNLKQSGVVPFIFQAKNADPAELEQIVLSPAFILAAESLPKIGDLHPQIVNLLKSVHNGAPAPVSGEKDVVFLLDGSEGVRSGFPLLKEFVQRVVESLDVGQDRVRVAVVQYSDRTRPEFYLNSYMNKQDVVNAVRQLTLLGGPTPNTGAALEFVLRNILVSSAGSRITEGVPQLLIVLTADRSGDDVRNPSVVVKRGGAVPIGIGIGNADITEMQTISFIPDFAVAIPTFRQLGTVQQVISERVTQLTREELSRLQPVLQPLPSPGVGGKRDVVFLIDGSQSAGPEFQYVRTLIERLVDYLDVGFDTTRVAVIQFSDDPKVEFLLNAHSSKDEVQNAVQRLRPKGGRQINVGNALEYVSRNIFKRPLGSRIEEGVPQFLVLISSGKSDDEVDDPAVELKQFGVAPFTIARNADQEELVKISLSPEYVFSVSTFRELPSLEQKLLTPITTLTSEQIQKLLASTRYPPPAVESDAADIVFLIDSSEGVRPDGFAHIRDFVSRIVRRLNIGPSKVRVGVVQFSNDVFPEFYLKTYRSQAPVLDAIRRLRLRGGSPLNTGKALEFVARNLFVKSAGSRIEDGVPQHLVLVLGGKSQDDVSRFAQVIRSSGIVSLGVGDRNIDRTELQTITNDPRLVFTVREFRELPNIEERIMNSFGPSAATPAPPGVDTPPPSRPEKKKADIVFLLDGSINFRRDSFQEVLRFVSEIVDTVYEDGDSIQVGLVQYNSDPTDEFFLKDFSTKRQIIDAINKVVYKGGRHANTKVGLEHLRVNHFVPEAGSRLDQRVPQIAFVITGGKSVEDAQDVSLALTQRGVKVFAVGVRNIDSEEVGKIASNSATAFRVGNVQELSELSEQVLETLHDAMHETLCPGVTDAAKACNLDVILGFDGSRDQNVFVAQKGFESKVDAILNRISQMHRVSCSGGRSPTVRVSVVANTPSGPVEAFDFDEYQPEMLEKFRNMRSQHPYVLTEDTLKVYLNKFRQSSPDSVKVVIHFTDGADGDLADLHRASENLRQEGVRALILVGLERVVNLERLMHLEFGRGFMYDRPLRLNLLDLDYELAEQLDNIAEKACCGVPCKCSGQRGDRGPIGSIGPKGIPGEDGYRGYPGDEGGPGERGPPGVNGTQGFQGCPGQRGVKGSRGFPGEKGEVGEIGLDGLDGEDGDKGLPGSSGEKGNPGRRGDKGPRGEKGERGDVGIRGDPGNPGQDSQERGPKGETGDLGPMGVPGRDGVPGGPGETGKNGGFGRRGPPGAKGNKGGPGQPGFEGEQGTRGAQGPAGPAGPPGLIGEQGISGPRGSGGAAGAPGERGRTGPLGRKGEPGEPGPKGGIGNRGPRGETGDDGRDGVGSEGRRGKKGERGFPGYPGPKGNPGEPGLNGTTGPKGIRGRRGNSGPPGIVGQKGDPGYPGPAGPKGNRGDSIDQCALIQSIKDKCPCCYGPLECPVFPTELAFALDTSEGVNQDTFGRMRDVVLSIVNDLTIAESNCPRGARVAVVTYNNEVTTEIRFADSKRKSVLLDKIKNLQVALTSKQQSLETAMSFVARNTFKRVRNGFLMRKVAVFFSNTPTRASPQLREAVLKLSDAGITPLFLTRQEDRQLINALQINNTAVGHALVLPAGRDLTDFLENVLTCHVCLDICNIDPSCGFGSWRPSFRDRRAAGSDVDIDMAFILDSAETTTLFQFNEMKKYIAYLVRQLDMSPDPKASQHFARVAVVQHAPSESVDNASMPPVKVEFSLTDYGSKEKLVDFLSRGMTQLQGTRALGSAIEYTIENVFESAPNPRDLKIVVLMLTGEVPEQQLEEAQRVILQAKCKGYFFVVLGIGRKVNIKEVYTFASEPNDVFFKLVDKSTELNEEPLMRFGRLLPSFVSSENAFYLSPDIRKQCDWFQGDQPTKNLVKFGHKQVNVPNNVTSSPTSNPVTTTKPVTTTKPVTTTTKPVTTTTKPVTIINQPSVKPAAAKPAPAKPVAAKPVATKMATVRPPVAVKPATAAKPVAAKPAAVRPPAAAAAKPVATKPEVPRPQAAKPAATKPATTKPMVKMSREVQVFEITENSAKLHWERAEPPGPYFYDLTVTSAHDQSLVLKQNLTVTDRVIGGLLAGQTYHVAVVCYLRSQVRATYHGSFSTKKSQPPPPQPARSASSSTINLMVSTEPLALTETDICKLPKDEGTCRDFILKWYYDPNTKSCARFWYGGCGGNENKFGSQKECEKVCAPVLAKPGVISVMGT
UniProt Q8WXC6, sequence (Q8WXC6 whole entry, looked up): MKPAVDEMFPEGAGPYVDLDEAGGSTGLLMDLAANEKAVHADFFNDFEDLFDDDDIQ

log2 fold change, inactive:
COPS9 (UniProt Q8WXC6) -0.01
CHEK2 (UniProt O96017) -0.042
COL12A1 (UniProt Q99715) -0.016
CSAD isoform 3 (UniProt Q9Y600) -0.02
DALRD3 (UniProt Q5D0E6) 0.034
CORO7 (UniProt P57737) -0.001
DHRS13 (UniProt Q6UX07) 0.227
COL6A3 (UniProt P12111) -0.101
CRLS1 (UniProt Q9UJA2) 0.074
DAPK1 isoform 3 (UniProt P53355) -0.015
DHX32 (UniProt Q7L7V1) -0.083
CNK3/IPCEF1 isoform 2 (UniProt G9CGD6) 0.065
CLASP1 isoform 4 (UniProt Q7Z460) 0.199
CLIP1 isoform 2 (UniProt P30622) -0.067
CYP4V2 (UniProt Q6ZWL3) -0.07
DNM2 isoform 4 (UniProt P50570) 0.099
DONSON (UniProt Q9NYP3) 0
CNOT2 (UniProt F8VRS8) 0.307
